Bioassay records (PubChem)
An excerpt weighted towards active compounds, which were near 17% of everything screened.
ATXN2 expr inh = inhibitors of ATXN2 expression | 360,000 tested, 0.72% active | HEK-293 ATXN2-luciferase reporter, luminescence, 24 h | AID 1745845 | Potency, µM (doses to about 57 µM), usual class: inhibitors; also: nearly all actives have a fitted effect of over 55% in size
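ATXN2-luciferase reporter cells (luciferase flanked by upstream and downstream ATXN2 gene portions) were treated 24 h at 37 °C with compounds at up to 57 uM. SteadyGlo luminescence gave expression; GF-AFC fluorescence gave viability.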
ATXN viability = reduces viability in counter-screen for ATXN expression inhibitors; S2 cells (HEK-293 line with an ATXN2-luciferase reporter) viability, CellTiter-Fluor protease fluorescence, 24 h; Potency, µM (titrated, usually from 56.7 µM), usual class: cytotoxic; 400,000 tested, 0.49% active; AID 651635; also: nearly all actives have a fitted effect of over 40% in size
HepG2 tox = counter-screen for TGF-b inhibitors: cytotoxicity in HepG2 cells; HepG2 CAGA-GFP viability, ATP luminescence, 18 h; Potency, µM (series often up to 46.1 µM), actives largely listed as cytotoxic; 410,000 tested, 0.76% active
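HepG2 CAGA-GFP cells (1000/well, DMEM with 1% FBS) received compound, then TGF-beta at 500 pg/mL final, and were incubated 18 hours at 37 degrees C. Viability was read by CellTiter-Glo luminescence. Media-only wells were set as complete cell-killing and DMSO as no toxicity.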
TDP1 cell CPT = growth inhibition of DT40 Tdp1-/-;hTDP1 cells with camptothecin (screen for TDP1 inhibitors). chicken DT40 Tdp1-/-;hTDP1 cells + 20 nM CPT, ATP luminescence, 48 h. Potency, µM (series often up to 46.2 µM), actives largely listed as inhibitors. 420,000 tested, 12% active. AID 686979; also: nearly all actives have a fitted effect of over 55% in size
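Chicken DT40 Tdp1-/- cells stably complemented with human TDP1 were seeded at 400 cells/well in medium containing 20 nM camptothecin, exposed to pin-transferred compounds, and grown at 37 °C for at least 48 hr. Viability was read as ATP luminescence.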
TGFb inhibitor = blocks TGF-b signaling. HepG2 CAGA-GFP TGF-b/SMAD3 reporter, GFP fluorescence, 18 h; TGF-beta stimulated, 500 pg/mL final. AID 588855. Potency, µM (doses to about 46.1 µM), actives largely listed as inhibitors. 410,000 tested, 1.2% active; also: nearly all actives have a fitted effect of over 65% in size
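Inhibition of TGF-beta-driven CAGA-GFP reporter expression in HEPG2 cells is measured by cellular GFP fluorescence after 18 h stimulation with 500 pg/mL recombinant TGF-beta in 1% FBS medium at 37 degrees C.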
TDP1 cell noCPT = qHTS for Inhibitors of human tyrosyl-DNA phosphodiesterase 1 (TDP1): qHTS in cells in absence of CPT. DT40 Tdp1-/- hTDP1 cells, no CPT, ATP luminescence, 48 h. Potency, µM (top dose mostly 46.2 µM), actives largely listed as inhibitors. 420,000 tested, 15% active. AID 686978, 2013; also: nearly all actives have a fitted effect of over 55% in size
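Seeded 400 DT40-hTDP1 cells/well (vehicle DMSO, no 20 nM CPT); pinned compounds; ≥48 hr at 37 °C; CellTiter-Glo luminescence as viability measure.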
Hits are given with their value; 0 = inactive; ? = inconclusive; - = no result shown; ! = repeats disagree; [ ] = remark or other dose. Calls follow the shape of the dose curve; as a rule, active = well fitted curve in the direction sought with a large enough effect; inconclusive = small, poorly fitted or top-dose-only effect, or another doubt; inactive = no such curve, though single readings can be large; an effect the other way counts as inactive or inconclusive.

SMILES	ATXN2 expr inh	ATXN viability	HepG2 tox	TDP1 cell CPT	TGFb inhibitor	TDP1 cell noCPT
Cc1cc(C(=O)CSc2nnc(-c3ccccc3)o2)c(C)n1CC1COc2ccccc2O1 (stereo not given)	0	0	0	?	0	?
COc1ccc(-n2c(=O)c(-c3cccs3)nc3cnc(Nc4cccc(OC)c4)nc32)cc1	-	-	-	0	-	23.1µM
Cc1ccc(CN2CCN(CC(=O)NCc3ccccc3Cl)C2=O)cc1	0	0	0	0	0	0
CC(=O)N1c2ccc(S(=O)(=O)NCCC(=O)Nc3ccc(F)cc3)cc2CC1C (stereo not given)	0	0	0	?	0	?
Cc1cc(NC(=O)Nc2cccc(Cl)c2)no1	-	0	0	0	0	?
CC(=O)c1ccc(NC(=O)c2nn(C)c3c2COc2ccccc2-3)cc1	-	-	0	15µM	0	?
O=C(COc1cccc2ccccc12)NNC(=O)c1cnccn1	0	0	0	?	?	16.4µM
O=C(NCCn1cc(SCc2ccc(F)cc2)c2ccccc21)c1ccccc1F	?	?	0	?	?	16µM
CN1CCN(NC(=O)c2cc(-c3ccc(Cl)s3)nc3ccccc23)CC1	?	0	0	?	0	14.6µM
COc1ccc(NC(=O)c2cc(-c3cc(Cl)ccc3OC)n[nH]2)c(C)c1	0	0	0	?	0	18µM
COc1ccc(NC(=O)C(=O)NCC(c2ccc3c(c2)OCO3)N2CCN(C)CC2)cc1 (stereo not given)	-	-	0	?	0	?
CCOCc1c(C(=O)N2CCN(CCOc3ccc(Cl)cc3)CC2)oc2ccccc12	0	0	0	?	0	15µM
CCCNC(=O)c1ccc2c(=O)c(O)c(-c3ccc(C)cc3)[nH]c2c1	?	-	0	?	?	?
Cc1nnc(SC(C)C(=O)Nc2ccc(N3CCOCC3)cc2)n1Cc1ccccc1 (stereo not given)	0	0	0	0	0	0
O=C(c1ccccc1F)N1N=C(C(F)(F)F)CC1(O)c1ccccc1 (stereo not given)	-	?	0	?	0	?
COc1cc(Cl)ccc1OCc1cc(C(=O)N2CCN(C)CC2)no1	0	0	0	0	0	0
COc1ccc(CCNC(=O)CCS(=O)(=O)c2ccc3nc(C)sc3c2)cc1OC	0	-	0	0	0	0
O=c1cc(N2CCN(c3ccc(F)cc3)CC2)[nH]c(=O)n1-c1ccc(Br)cc1	-	-	0	?	0	?
C[C@H]1C(O)[C@@]23CCC4C5(C=[N+](CCO)C[C@]4(C)CCC5)C2C[C@@H]1C3 (stereo not given in full)	-	-	-	0[9.04 µM]	-	0[9.04 µM]
Cc1ccc(C)c(NC(=O)Cc2nc(CCl)cs2)c1	0	0	0	25.9µM	0	20.6µM
CCC1CN(C(=O)N2CCC(C(=O)NCCc3ccccc3Cl)CC2)c2cc(C)ccc2O1 (stereo not given)	-	-	0	16µM	11µM	21µM
NC(=S)N/N=C/c1ccc(-c2cc(Cl)ccc2Cl)o1	0	0	0	2.6µM	10µM	3.3µM
CCc1ccc(N2C(=O)CS(=O)(=O)C23C(=O)N(Cc2ccccc2)c2ccccc23)cc1 (stereo not given)	0	0	0	?	0	?
CN(C(=O)c1cccc(NC(=O)Cc2ccc(NC(=O)C3CCCN(C(=O)CCc4ccccc4)C3)cc2)c1)C1CCCC1 (stereo not given)	?	?	0	?	?	16µM
COc1ccc(N2CCN(C(CNC(=O)c3c(F)cccc3F)c3ccc4c(c3)OCO4)CC2)cc1 (stereo not given)	0	0	0	?	0	16µM
SMILES	ATXN2 expr inh	ATXN viability	HepG2 tox	TDP1 cell CPT	TGFb inhibitor	TDP1 cell noCPT
Cc1cc(C)c(NC(=O)C2CCN(S(C)(=O)=O)CC2)c(C)c1	-	0	0	0	0	0
CCn1c(=O)c2cc(C(=O)NCCc3cccc(C)c3)sc2c2ccccc21	0	0	0	0	0	0
COc1ccc(N2CCc3c(C)nc4c(OC)cc(OC)cc4c32)c(OC)c1	?	?	0	6.5µM	0	5.2µM
CCC1CCc2nc3sc(C(=O)Nc4ccc(C)cc4C)c(N)c3cc2C1 (stereo not given)	0	0	0	?	?	23.1µM
COCCCn1c(SCC(=O)Nc2ccccc2OC)nc2c(sc3ccccc32)c1=O	-	-	0	23.1µM	?	25.9µM
COc1cc(Nc2ncc3c(n2)-c2ccc(Cl)cc2C(c2c(F)cccc2OC)=NC3)ccc1C(=O)O	0	-	-	-	-	-
